PAFAH2 inh = inhibitors of human PAFAH2 | AID 492956 | inhibition, % at 3.39 µM | recombinant PAFAH2, FP-rhodamine activity probe, fluorescence polarization | 340,000 tested, 0.99% active;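 active = inhibition above the mean over all tested compounds plus 3 SD, cut at about 30% in these data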;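 note: inhibitors block probe labeling of enzyme so polarization drops; 0% = enzyme with DMSO and 100% = wells lacking PAFAH2 protein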
LYPLA1 inh = blocks human lysophospholipase 1, a PME1 counter-screen; 320,000 tested, 0.16% active; inhibition, % at 5.9 µM; O75608; recombinant LYPLA1, FP-Rh probe fluorescence polarization;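 active = inhibition above the mean of all tested compounds plus 3 SD, set per campaign, cut at about 14% in these data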;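 note: inhibitors block serine hydrolase probe labeling of LYPLA1 so polarization falls; 0% = enzyme with DMSO and 100% = wells lacking LYPLA1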
PAFAH1B2 inh = PAFAH1B2 (human) inhibition; recombinant PAFAH1B2, FP-rhodamine activity probe, fluorescence polarization; inhibition, % at 3.39 µM; 340,000 tested, 1.2% active; AID 492953;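 active = inhibition above the mean of all tested compounds plus 3 SD, cut at about 24% in these data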;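 note: 0% = enzyme with DMSO and 100% = wells lacking PAFAH1B2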
Target sequence (P68402 whole entry, looked up): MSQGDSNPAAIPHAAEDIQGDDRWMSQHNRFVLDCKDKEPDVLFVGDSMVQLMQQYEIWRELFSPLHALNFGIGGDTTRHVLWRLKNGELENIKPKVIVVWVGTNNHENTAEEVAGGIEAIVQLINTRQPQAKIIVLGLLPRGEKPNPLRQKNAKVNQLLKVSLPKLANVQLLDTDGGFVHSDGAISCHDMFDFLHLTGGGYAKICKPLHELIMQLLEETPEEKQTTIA
LYPLA2 inh = LYPLA2 (human) inhibition in PME1 counter-screen | 320,000 tested, 0.38% active | recombinant LYPLA2, FP-Rh probe fluorescence polarization | inhibition, % at 5.9 µM;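 active = inhibition above the screen-wide mean plus 3 SD, limit set per campaign, cut at about 26% in these data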;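 note: 0% = LYPLA2 with DMSO and 100% = wells lacking LYPLA2 enzyme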
Target sequence (O95372 whole entry, looked up): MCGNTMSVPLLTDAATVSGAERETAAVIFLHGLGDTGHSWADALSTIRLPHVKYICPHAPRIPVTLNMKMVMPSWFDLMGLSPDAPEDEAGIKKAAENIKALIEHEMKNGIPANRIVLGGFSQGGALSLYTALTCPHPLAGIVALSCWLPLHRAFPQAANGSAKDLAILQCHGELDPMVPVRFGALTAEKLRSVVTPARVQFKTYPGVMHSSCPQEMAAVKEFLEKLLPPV
pPAFAH inh = inhibitors of human plasma PAF acetylhydrolase (pPAFAH). inhibition, % at 3.39 µM. 330,000 tested, 1.5% active. AID 463082. recombinant pPAFAH, FP-rhodamine probe fluorescence polarization. Q13093;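 active = inhibition above the mean inhibition across the screen plus 3 SD, cut at about 25% in these data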;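 note: inhibitors block binding of the rhodamine activity-based probe so polarization drops; 0% = enzyme with DMSO and 100% = wells lacking pPAFAH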
PAFAH1B3 inh = inhibitors of human PAFAH1B3. Q15102. recombinant PAFAH1B3, FP-rhodamine probe, fluorescence polarization. inhibition, % at 3.39 µM. 340,000 tested, 0.28% active. AID 492972;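 active = inhibition above the screen-wide average of all tested compounds plus 3 SD, cut at about 25% in these data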;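 note: 0% = enzyme with DMSO only and 100% = wells lacking PAFAH1B3 protein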
Target sequence (Q15102 whole entry, looked up): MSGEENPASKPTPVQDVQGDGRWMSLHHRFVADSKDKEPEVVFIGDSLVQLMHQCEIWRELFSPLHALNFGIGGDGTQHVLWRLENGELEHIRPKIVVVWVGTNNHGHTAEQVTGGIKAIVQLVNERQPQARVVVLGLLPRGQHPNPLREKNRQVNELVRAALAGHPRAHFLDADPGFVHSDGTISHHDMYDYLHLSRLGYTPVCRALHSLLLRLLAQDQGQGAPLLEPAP
PAFAH2 confirm = PAFAH2 (human) inhibition, confirmed; shares compounds with PAFAH2 inh; recombinant PAFAH2, FP-rhodamine activity probe, fluorescence polarization; inhibition, % at 3.39 µM; 2,300 tested, 65% active; AID 493030;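 active = mean inhibition over three repeats above a set limit taken from the earlier primary screen, cut at about 30% in these data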;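 note: inhibitor blocks binding of rhodamine activity probe so polarization falls; 0% = enzyme with DMSO and 100% = wells lacking PAFAH2 protein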
* marks the source's active call; other numbers are inactive results; · = not tested or not shown. Compounds with a hit are over-represented: about 2.9% of the library has one in this group of screens.

SMILES | PAFAH2 inh | LYPLA1 inh | PAFAH1B2 inh | LYPLA2 inh | pPAFAH inh | PAFAH1B3 inh | PAFAH2 confirm
O=C(CCCCC(=O)NC1CCCC1)NC1CCCC1 | -1.4 | 3.2 | 1.4 | 10.0 | 2.6 | 1.8 | ·
O=C(COC(=O)/C=C/c1ccc(F)cc1)Nc1ccc(Cl)cn1 | 29.9* | 1.4 | -2.1 | -1.4 | 2.3 | 7.0 | 22.4
O=C1CN(C(=O)COc2ccccc2)c2ccccc2N1 | -5.0 | -1.5 | 5.6 | 6.0 | 4.0 | 6.2 | ·
COc1ccc(/C=C/C(=O)Nc2cccc(S(=O)(=O)NC3=NCCCCC3)c2)cc1OC | -1.6 | -7.1 | -2.2 | -10.9 | 0.4 | -1.1 | ·
CCCCNC(=O)c1ccccc1SCC(=O)NC1CCCCCCC1 | 36.4* | 0.8 | 5.1 | 4.1 | -0.2 | 4.8 | 28.2
O=C(NNC(=O)c1cccc(O)c1)Nc1ccc([N+](=O)[O-])cc1 | 49.1* | -4.3 | 3.7 | -5.1 | -3.3 | 7.1 | 0.6
C=CCn1c(C)cc(C(=O)COC(=O)c2ccc3c(c2)NC(=O)CS3)c1C | 40.6* | 1.6 | 5.4 | 8.3 | 10.5 | 12.6 | 28.2
Cc1nc(N2N=C(c3ccc(Cl)cc3)CC2c2ccco2)sc1C(=O)N(C)C (stereo unspecified) | 13.3 | -2.0 | -0.9 | -3.2 | 14.4 | 5.1 | ·
O=C(O)c1ccc(N=NNc2cccc([N+](=O)[O-])c2)cc1 | 5.6 | 4.7 | -1.2 | 3.4 | 9.1 | -5.9 | ·
Cc1cc(NC(=O)c2cnn3c(C(F)(F)F)cc(-c4ccccc4)nc23)no1 | 29.6* | 0.7 | 2.2 | 0.8 | 3.4 | -6.8 | 15.6
Cn1c(NC(=O)c2cccc(Cn3cc(Cl)cn3)c2)nc2ccccc21 | 10.2 | 3.3 | -3.4 | 3.5 | 13.2 | 5.2 | ·
CCOc1ccc(S(=O)(=O)/N=C(/Nc2ccc(S(N)(=O)=O)cc2)c2ccccc2)cc1 | 44.5* | · | 6.7 | · | 4.1 | 9.3 | 23.2
COc1ccccc1NC(=O)CCCCCN1C(=O)c2cccc([N+](=O)[O-])c2C1=O | 4.1 | -2.0 | 1.5 | -2.6 | 1.8 | -7.1 | ·
COc1ccc(C(=O)n2nc(C)c(Br)c2C)cc1 | 31.0* | -5.0 | 3.7 | 6.8 | 5.3 | 4.1 | 9.5
Cc1cc(C)cc(NC(=O)COC(=O)CC2CCCC2)c1 | 80.3* | 1.5 | 3.5 | 3.5 | 23.5 | 4.3 | 66.2*
CCc1ccc(OCC(=O)OCC(=O)NC2CCCC(C)C2C)cc1 (stereo unspecified) | 7.0 | · | 6.7 | · | 8.1 | 9.8 | ·
C=CCn1c(C)cc(C(=O)COC(=O)c2ccc(N)c([N+](=O)[O-])c2)c1C | 81.3* | -4.4 | 3.2 | -1.5 | 6.2 | -1.4 | 79.8*
Cc1oc2cc(O)cc(C)c2c(=O)c1-c1cnn(-c2ccccc2)c1 | 7.5 | -4.7 | 2.5 | -5.6 | -1.3 | 6.5 | ·
NS(=O)(=O)c1ccc(O)c(NC(=O)c2ccc([N+](=O)[O-])cc2)c1 | 31.5* | -0.5 | -3.3 | -3.5 | 5.8 | 4.1 | 28.8
Oc1oc(-c2ccccc2)nc1C=Nc1cccc2ccccc12 | 17.8 | -4.9 | 3.6 | -5.5 | 5.2 | 9.8 | ·
O=C(Cc1ccc([N+](=O)[O-])cc1)Nc1cccnc1 | 8.8 | 2.8 | -1.9 | 3.8 | 6.9 | 5.6 | ·
CCN(CC)C(=O)CSc1nc2c(sc(=S)n2-c2ccccc2)c(=O)n1-c1ccccc1OC | 37.1* | · | -0.5 | · | · | 2.9 | 25.0
Nc1ccc(S(=O)(=O)Nc2nccs2)cc1N=Nc1ccccc1[N+](=O)[O-] | 53.5* | · | 14.1 | · | · | 20.7 | 37.5*
Cc1cc(C(=O)C(=O)NC(C)C)c(C)n1-c1ccc([N+](=O)[O-])cc1 | -3.7 | -0.2 | 2.0 | 4.6 | 3.4 | 11.2 | ·
O=C(CSC1=NS(=O)(=O)c2cc(Cl)ccc2N1)NCc1ccccc1 | 2.6 | 1.8 | 13.3 | 4.3 | 2.6 | 6.9 | ·
SMILES | PAFAH2 inh | LYPLA1 inh | PAFAH1B2 inh | LYPLA2 inh | pPAFAH inh | PAFAH1B3 inh | PAFAH2 confirm
CCN(CC)S(=O)(=O)c1ccc2[nH]c(=O)cc(C(=O)NCC(c3ccco3)N3CCCC3)c2c1 (stereo unspecified) | -0.2 | -0.4 | 2.6 | 1.1 | 2.0 | -0.5 | ·
CCOC(=O)Cc1csc(NC(=O)CSc2nnnn2-c2ccc(CC)cc2)n1 | -4.3 | -1.3 | 7.3 | 9.0 | 2.1 | -13.2 | ·
COC(=O)CNC(=O)c1cccs1 | -11.7 | 1.9 | 1.9 | 2.1 | -2.9 | 0.9 | ·
CC(c1ccco1)N(C(=O)c1ccccc1NS(=O)(=O)c1cc([N+](=O)[O-])ccc1Cl)c1ccccn1 (stereo unspecified) | 62.8* | 0.6 | 1.4 | 8.2 | 7.1 | -1.5 | 71.4*
CCCOC(=O)CCc1n[nH]c(=O)[nH]c1=O | 3.5 | 0.5 | 0.8 | -2.5 | -1.7 | 4.4 | ·
O=C(C1=C(O)C(=O)N(CC2CCCO2)C1c1cccc(O)c1)c1ccco1 (stereo unspecified) | -2.2 | -2.2 | 1.2 | 2.4 | 2.1 | 0.5 | ·
COc1ccc(/C=C/C(=O)OCC(=O)Nc2c(C)cccc2C)cc1 | 63.2* | -3.3 | 5.7 | 4.1 | 7.4 | 4.5 | 65.2*
COc1cc(=O)oc(-c2ccccc2)c1C(C)=O | -1.0 | -3.9 | 2.8 | 0.6 | -1.4 | 11.5 | ·
O=C(NC1CCCC1)c1ccc(CS(=O)(=O)Cc2ccccc2Cl)o1 | 1.0 | -1.0 | 4.2 | 1.4 | 5.8 | 7.0 | ·
Cc1ccc(S(=O)(=O)N2CCOCC2)cc1NC(=O)COC(=O)/C=C/c1ccc(F)cc1 | 52.6* | · | 0.3 | · | 2.4 | 4.4 | 47.2*
O=C(COC(=O)c1cccs1)Nc1cccc(Cl)c1 | 91.2* | 2.2 | 8.2 | 5.8 | 5.5 | 7.0 | 89.1*
CC1CCN(C(=O)COC(=O)/C=C/c2ccc(Br)o2)CC1 | 30.3* | 1.4 | 1.4 | 6.3 | 5.9 | 6.6 | 11.1
CC(C)(C)c1ccc(OCC(=O)NNC(=S)NC(=O)c2ccco2)c(Br)c1 | -11.1 | 1.9 | 18.2 | 6.4 | 4.2 | 2.2 | ·
COc1cccc(/C=C/C(=O)OCC(=O)NCCC2=CCCCC2)c1 | 46.5* | -2.7 | 2.9 | 1.2 | 9.7 | 10.4 | 31.3*
O=C(O/N=C1\CCS(=O)(=O)c2sccc21)c1ccccc1 | 73.3* | 7.5 | -4.0 | 7.0 | 3.5 | 5.8 | 71.5*
Cc1c(C(=O)OCC(=O)Nc2ccc3c(c2)OCO3)cccc1[N+](=O)[O-] | 72.0* | -1.8 | 5.8 | -7.8 | 3.6 | -3.9 | 64.5*
O=C(O)C(Cc1ccccc1)N1C(=O)c2c(Cl)c(Cl)c(Cl)c(Cl)c2C1=O (stereo unspecified) | 31.7* | 0.9 | 6.5 | 6.2 | 0.3 | -3.0 | 25.9
Cc1ccc(C(=O)OCc2nnc(-c3ccccc3)o2)cc1S(=O)(=O)N1CCOCC1 | 61.1* | 1.2 | 4.9 | 5.6 | 3.2 | 11.1 | 47.0*
NS(=O)(=O)c1cccc(NC(=O)COC(=O)c2ccc(S(=O)(=O)N3CCOCC3)cc2)c1 | 10.3 | · | -3.6 | · | · | -3.7 | ·
CC(C)(C)c1ccc(NC(=O)COC(=O)c2ccc3ncsc3c2)cc1 | 23.4 | -4.6 | 0.5 | -4.9 | -2.4 | -4.5 | ·

High-throughput results (PubChem BioAssay)
